Data reported in PubChem BioAssay AID1259240 (Keith Lab, Institute of Cancer Science, University of …, 2017).
Activity calls are given as the source filed them. Cut-off read from the data, not from the text of the source: active = fold change mostly below about -2 (no sharp cut-off); inactive = mostly above about -1.8.

Assay: TERT promoter activity modulators, primary screen, cell-based, luciferase reporter, human (AID 1259240)
Details: A2780 TERT promoter luciferase reporter, 16 h; at 20 µM, fold versus average of vehicle-only wells

outcome, inactive:
CC1=C(C(=O)Nc2ccccc2)C(c2ccccn2)n2nc(CCCO)nc2N1 (stereo unspecified), NC(=O)c1c(NC(=O)c2cc(-c3ccc(O)cc3)on2)sc2c1CCCC2, CCn1c(SCC(=O)Nc2nnc(C)s2)nnc1-c1c[nH]c2ccccc12

outcome, active:
Cc1ccc2oc(-c3cc(NC(=O)c4ccc5c(c4)OCCO5)ccc3O)nc2c1

Fold change, active:
Cc1nn(-c2nc3ccccc3[nH]2)c(=O)c2ccccc12 -14.7, CCSc1nc2ccccc2n1S(=O)(=O)c1ccccc1 -2.48, CC1(C)CC(=O)c2sc(NC(=O)Cc3ccc(Br)cc3)nc2C1 -3.4

Fold change, inactive:
C1=C(CCNc2nnc(Cc3cccnc3)c3ccccc23)CCCC1 -1.15, O=C(NCc1ccccn1)c1cccn2c(=O)c3c4c(sc3nc12)CCCC4 -1.8, Nc1ncnc2c1nc1n2CC(O)CS1 (stereo unspecified) -1.44, C=CCOc1ccc(/C(O)=C2/C(=O)C(=O)N(CC3CCCO3)C23C(=O)N(C)c2ccccc23)cc1 (stereo unspecified) -1.41, COc1ccc2c(=O)c(Oc3ccc(C)cc3)c(C(F)(F)F)oc2c1 -1.15, COC(=O)c1ccc(C2Oc3c(OC)cccc3C3CC(c4cccs4)=NN32)cc1 (stereo unspecified) -1.08, O=C(CC(=O)Nc1ccccn1)Nc1ccc2nc3n(c(=O)c2c1)CCCCC3 -1.11, CCOC(=O)C1=C(CS(=O)(=O)c2ccc(C)cc2)NC(=O)NC1c1ccc(OC)cc1OC (stereo unspecified) -1.29, O=C(CN1C(=O)COc2ccc(S(=O)(=O)N3CCOCC3)cc21)N1CCC2(CC1)OCCO2 1.48
